Most compounds without a hit are left out; they make up all but 6.3% or so of the library.
TIM10 inh: growth inhibitors of TIM10 yeast strain; inhibition, % at 10 µM; S. cerevisiae TIM10 strain growth, BacTiter-Glo luminescence, 24 h; hit rate 1.4% among 330,000;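 active = inhibition of 40% or more at the single tested concentration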;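 also: wild-type TIM10 isogenic control strain grown at permissive 25 °C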
tim23-1 inh: growth inhibitors of tim23-1 mutant yeast; S. cerevisiae tim23-1 growth, BacTiter-Glo luminescence, 24 h; inhibition, % at 20 µM; hit rate 1.3% among 330,000; AID 463212;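 active = growth inhibition of the mutant yeast at or above 50%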;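 also: temperature-sensitive mutant grown at 25 °C; plate controls were DMSO-treated mutant yeast for no effect and medium wells lacking yeast for full effect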
Mdm2-MdmX inh: human Mdm2/MdmX binding inhibition | O15151+Q00987 | SaOS-2 split-luciferase Mdm2/MdmX complementation, luminescence | inhibition, % at 8 µM | hit rate 3% among 330,000 | AID 485346;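 active = inhibition of at least 50% at 8 µM in the primary screen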
Target sequence (O15151 whole entry, looked up): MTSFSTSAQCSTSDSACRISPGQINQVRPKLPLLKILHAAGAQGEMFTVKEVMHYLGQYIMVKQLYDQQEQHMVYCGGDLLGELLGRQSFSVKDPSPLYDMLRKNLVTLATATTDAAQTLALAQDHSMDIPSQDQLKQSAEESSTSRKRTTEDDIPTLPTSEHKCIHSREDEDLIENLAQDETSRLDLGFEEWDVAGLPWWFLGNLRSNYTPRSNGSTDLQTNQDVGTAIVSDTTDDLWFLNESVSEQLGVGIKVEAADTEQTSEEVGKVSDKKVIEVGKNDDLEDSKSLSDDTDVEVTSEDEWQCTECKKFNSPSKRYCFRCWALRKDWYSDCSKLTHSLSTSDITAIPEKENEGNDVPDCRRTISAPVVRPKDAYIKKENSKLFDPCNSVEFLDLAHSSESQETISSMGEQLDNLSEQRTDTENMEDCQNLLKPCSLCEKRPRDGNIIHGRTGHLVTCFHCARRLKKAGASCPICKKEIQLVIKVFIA
Target sequence (Q00987 whole entry, looked up): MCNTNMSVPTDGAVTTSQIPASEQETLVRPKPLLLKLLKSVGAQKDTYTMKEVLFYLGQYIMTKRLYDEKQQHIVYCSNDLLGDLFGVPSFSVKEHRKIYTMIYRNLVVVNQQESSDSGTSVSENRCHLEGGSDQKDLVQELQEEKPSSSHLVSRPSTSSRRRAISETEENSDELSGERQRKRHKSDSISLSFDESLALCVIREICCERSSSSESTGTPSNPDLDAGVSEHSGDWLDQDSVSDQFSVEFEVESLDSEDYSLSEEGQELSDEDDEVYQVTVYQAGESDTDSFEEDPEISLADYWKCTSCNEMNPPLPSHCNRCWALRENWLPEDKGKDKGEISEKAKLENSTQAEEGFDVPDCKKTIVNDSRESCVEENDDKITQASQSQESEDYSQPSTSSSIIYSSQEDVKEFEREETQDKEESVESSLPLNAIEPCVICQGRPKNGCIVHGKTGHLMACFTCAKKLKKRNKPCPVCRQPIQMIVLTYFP
tim10-1 inh: growth inhibitors of tim10-1 mutant yeast. S. cerevisiae tim10-1 ts strain growth, BacTiter-Glo, 24 h. inhibition, % at 20 µM. hit rate 2.2% among 330,000;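 active = inhibition of at least 40%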;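 also: mutant grown at 25 °C; 0% = DMSO wells with yeast and 100% = wells holding no yeast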
MPTP inh: inhibitors of mitochondrial permeability transition pore | inhibition, % at 10 µM | AID 602449 | isolated mouse mitochondria, Ca2+ swelling absorbance, 30 min | hit rate 1.4% among 360,000;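 active = inhibition of 50% or more, scaled per plate between neutral and stimulator controls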;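 also: 0% = DMSO wells given calcium and 100% = 1 mM EGTA wells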
Mdm2 MdmX conf: human Mdm2/MdmX binding inhibition, confirmed; shares compounds with Mdm2-MdmX inh; inhibition, % at 8 µM; hit rate 55% among 10,000; luminescent assay; in the data active = inhibition above about 40%
FLuc counter: counter-screen for Mdm2/MdmX inhibitors: full-length luciferase | SaOS-2 full-length luciferase counterscreen, luminescence | inhibition, % at 8 µM | shares compounds with Mdm2-MdmX inh | hit rate 77% among 6,200;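 active = mean inhibition at 8 µM reaching about 37%, which flags the compound as non-specific, limit read from the data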;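 also: p53-null SaOS-2 cells with luciferase driven by a doxycycline-inducible promoter; compound on cells about two nights before reading with doxycycline added after day one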
* hit, by the source's call.

For Cn1c(=O)c2c(SCC(=O)Nc3ccccc3F)nc(C3CC3)nc2n(C)c1=O the results were TIM10 inh -3, tim23-1 inh 2, Mdm2-MdmX inh 79*, tim10-1 inh -2, MPTP inh 1 and Mdm2 MdmX conf 17.
CCOC(=O)c1c(C)nc2sc(C(=O)Nc3ccccc3)c(N)c2c1-c1ccc(OC)cc1 was read as TIM10 inh 0, tim23-1 inh 9, Mdm2-MdmX inh 59*, tim10-1 inh 26, MPTP inh 1 and Mdm2 MdmX conf 35.
For O=C1CCCCC1Sc1nnc(-c2ccc3c(c2)OCO3)o1 (centres undefined) the results were TIM10 inh 15, tim23-1 inh 32, Mdm2-MdmX inh 73*, tim10-1 inh 9, MPTP inh 0, Mdm2 MdmX conf 69* and FLuc counter 90*.
COc1cccc(-c2cc(C(=O)Nc3cc(C)nn3-c3ccccc3)no2)c1 was read as TIM10 inh -15, tim23-1 inh -29, Mdm2-MdmX inh 65*, tim10-1 inh 6, MPTP inh 1 and Mdm2 MdmX conf 32.
For O=C(CSc1ncn[nH]1)N1N=C2/C(=C/c3ccccc3)CCCC2C1c1ccccc1 (centres undefined) the results were TIM10 inh 16, tim23-1 inh 34, Mdm2-MdmX inh 53*, tim10-1 inh 25, MPTP inh 6 and Mdm2 MdmX conf 19.
O=C(N/N=C\c1c(O)ccc2ccccc12)c1ccc(O)cc1 was read as TIM10 inh -2, tim23-1 inh 26, Mdm2-MdmX inh 68*, tim10-1 inh -7, MPTP inh 4, Mdm2 MdmX conf 52* and FLuc counter 32.
For COCCn1c(C)cc(C(=O)CSc2nnc(C)s2)c1C the results were TIM10 inh 20, tim23-1 inh 1, Mdm2-MdmX inh 52*, tim10-1 inh 9, MPTP inh -4, Mdm2 MdmX conf 62* and FLuc counter 48*.
COc1cc(C#Cc2c(-c3cncn3C)n(C)c3ccc(-c4ccc(CN5CCOCC5)cc4)cc23)cc(OC)c1 was read as TIM10 inh 11, tim23-1 inh 28, Mdm2-MdmX inh 70*, tim10-1 inh -1, MPTP inh -1 and Mdm2 MdmX conf -7.
COc1ccccc1N1CCN(CCCNC(=O)Nc2ccccc2C)CC1 was read as TIM10 inh 1, tim23-1 inh -9, Mdm2-MdmX inh -23, tim10-1 inh 11 and MPTP inh 3.
COc1ccc(-c2oc3c(c2C#CC2(O)CCCCC2)C(OC(C)=O)CCC3)cc1 (centres undefined) was read as MPTP inh 1.
`CC(NC(=O)CN(c1cccc(C(F)(F)F)c1)S(=O)(=O)c1ccc(Cl)c([N+](=O)[O-])c1)c1ccccc1` (centres undefined) gave TIM10 inh -5, tim23-1 inh -9, Mdm2-MdmX inh 82*, tim10-1 inh -2, MPTP inh 35, Mdm2 MdmX conf 55* and FLuc counter 35.
Screening CCCc1cnc(Nc2nc(C(N)Cc3ccc(C(F)(F)F)cc3)cs2)nc1 (centres undefined) returned MPTP inh 5.
C[C@@H]1CN([C@@H](C)CO)C(=O)CCCn2cc(nn2)CO[C@H]1CN(C)S(=O)(=O)c1cn(C)cn1 was read as MPTP inh -2.
Cc1[nH]c2ccccc2c1C(c1ccccn1)N1CCC(C)CC1 (centres undefined) was read as TIM10 inh 11, tim23-1 inh 4, Mdm2-MdmX inh 51*, tim10-1 inh 10, MPTP inh -1 and Mdm2 MdmX conf 0.
Screening Cn1c(=O)cc(OCCCC(=O)NCc2ccccn2)c2ccccc21 returned TIM10 inh -2, tim23-1 inh 4, Mdm2-MdmX inh 17, tim10-1 inh 5 and MPTP inh 0.
For COc1cccc(-c2cc(C(=O)N3CCOCC3)no2)c1 the results were TIM10 inh -12, tim23-1 inh 5, Mdm2-MdmX inh -48, tim10-1 inh -4 and MPTP inh 0.
Screening O=C(CCS(=O)(=O)c1ccccc1)Nc1nc2cc3c(cc2s1)OCCO3 returned TIM10 inh 10, tim23-1 inh 24, Mdm2-MdmX inh 57*, tim10-1 inh 26, MPTP inh 2 and Mdm2 MdmX conf 28.
For Cc1cccc(C)c1Nc1c(-c2ccccn2)nc2ccccn12 the results were TIM10 inh 17, tim23-1 inh 22, Mdm2-MdmX inh 77*, tim10-1 inh 23, MPTP inh 5, Mdm2 MdmX conf 58* and FLuc counter 41*.
`Cn1c(=O)c2[nH]c(CCCCCCCc3nc4ccccc4[nH]3)nc2n(C)c1=O` gave MPTP inh 11.
For CC1CCN(C(=O)CCC(=O)Nc2ccc([N+](=O)[O-])cc2)CC1 the results were MPTP inh 1.
N#Cc1c(N)nc(SCC(=O)NCCc2ccccc2)c(C#N)c1-c1cccs1 was read as TIM10 inh 8, tim23-1 inh 6, Mdm2-MdmX inh 63*, tim10-1 inh 2, MPTP inh 3 and Mdm2 MdmX conf 15.
CN(Cc1ccccc1)C(=O)C(=O)c1ccccc1 was read as MPTP inh -1.
`O=c1[nH]c(=S)[nH]c2c1C(c1ccc(F)cc1)OC(CCOCc1ccccc1)C2` (centres undefined) gave MPTP inh -1.
`COc1cc2c(c(OC)c1OC)-c1ccc(OC)c(=O)cc1[C@@H](NC(C)=O)CC2` gave TIM10 inh 4, tim23-1 inh -12, Mdm2-MdmX inh 73*, tim10-1 inh -6, MPTP inh 0, Mdm2 MdmX conf 41* and FLuc counter 98*.
Screening COCCNC(=O)C1(C)CCN(Cc2noc(-c3c(C)noc3C)n2)C1 (centres undefined) returned MPTP inh -1.
Screening Cc1ccccc1NC(=S)NC1CCCC1 returned TIM10 inh -8, tim23-1 inh 23, Mdm2-MdmX inh 8, tim10-1 inh 5 and MPTP inh 1.
O=C(CN1C(=O)/C(=C/c2c(F)cccc2Cl)Oc2ccccc21)NCc1ccco1 was read as TIM10 inh 9, tim23-1 inh 1, Mdm2-MdmX inh 64*, tim10-1 inh 14, Mdm2 MdmX conf 49* and FLuc counter 102*.
Screening COc1cccc(CN2C(=O)C(C)Oc3ccccc32)c1 (centres undefined) returned TIM10 inh -2, tim23-1 inh -3, Mdm2-MdmX inh 5, tim10-1 inh 10 and MPTP inh 0.

From PubChem BioAssay
